In the library only some 3.8% were active in any assay of this set; here they are far more common.
ATXN viability = Viability Counterscreen for Primary qHTS for Inhibitors of ATXN expression | S2 cells (HEK-293 line with an ATXN2-luciferase reporter) viability, CellTiter-Fluor protease fluorescence, 24 h | Potency, µM (series often up to 56.7 µM), hits mostly cytotoxic | 400,000 compounds, 0.49% hits; also: nearly all actives have a fitted effect of over 40% in size
HT1080NT lethal = qHTS for induction of synthetic lethality in tumor cells producing 2HG: qHTS for the HT-1080-NT fibrosarcoma cell line | HT-1080-NT fibrosarcoma viability, CellTiter-Glo ATP luminescence, 48 h | Potency, µM (titrated, usually from 46.1 µM), for inactives: at the highest dose activity, negative = less viability, hits mostly cytotoxic | 360,000 compounds, 1.6% hits;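 also: NT is the 2HG producing partner of a matched IDH1 knockdown line; 0% = DMSO-treated cells and -100% = media-only wells without cells; nearly all actives have a fitted effect of over 55% in size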
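Luminescent CellTiter-Glo readout after 48 hours of compound exposure at 37 degrees C defined viability of HT-1080-NT cells. Activity was normalized to DMSO wells and cell-free media wells; concentration-response curves were fitted and assigned curve classes.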
ATXN2 expr inh = Primary qHTS for Inhibitors of ATXN expression. Potency, µM (top dose mostly 57 µM), for inactives: at the top dose activity change, negative = inhibition, usual class: inhibitors. 360,000 compounds, 0.72% hits. HEK-293 ATXN2-luciferase reporter, luminescence, 24 h; also: % is scaled to controls: 0 for no effect and ±100 for the full control effect; nearly all actives have a fitted effect of over 55% in size
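ATXN2-luciferase reporter cells (luciferase flanked by upstream and downstream ATXN2 gene portions) were treated 24 h at 37 °C with compounds at up to 57 uM. SteadyGlo luminescence gave expression; GF-AFC fluorescence gave viability.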
HepG2 viability = qHTS for Inhibitors of TGF-b: Cytotox Counterscreen. HepG2 CAGA-GFP viability, ATP luminescence, 18 h. Potency, µM (top dose mostly 46.1 µM), without a hit: at the top dose activity change, negative = cytotoxicity, most hits filed as cytotoxic. 410,000 compounds, 0.76% hits
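HepG2 CAGA-GFP cells (1000/well, DMEM with 1% FBS) received compound, then TGF-beta at 500 pg/mL final, and were incubated 18 hours at 37 degrees C. Viability was read by CellTiter-Glo luminescence. Media-only wells were set as complete cell-killing and DMSO as no toxicity.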
TGFb SMAD3 inh = qHTS for Inhibitors of TGF-b; 410,000 compounds, 1.2% hits; Potency, µM (top dose mostly 46.1 µM), for the others: at the top dose activity, negative = inhibition, hits mostly inhibitors; HepG2 CAGA-GFP TGF-b/SMAD3 reporter, GFP fluorescence, 18 h; TGF-beta stimulated, 500 pg/mL final; AID 588855, 2011; also: % is scaled to controls: 0 for no effect and ±100 for the full control effect; nearly all actives have a fitted effect of over 65% in size
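Read-out: total well GFP (ex488/em500-530) summed from mean per-cell fluorescence. Cells: HEPG2 CAGA-GFP, 1% FBS DMEM, 18 h at 37 degrees C with 500 pg/mL final TGF-beta. Unstimulated wells served as the full-inhibition control; stimulated DMSO wells = 0%.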
HT1080 IDH1KD tx = qHTS for induction of synthetic lethality in tumor cells producing 2HG: qHTS for the HT-1080-IDH1KD cell line | HT-1080 IDH1 knockdown viability, ATP luminescence, 48 h | Potency, µM (doses to about 46.1 µM), inactives show at the highest dose activity, negative = toxicity, hits mostly cytotoxic | 360,000 compounds, 2% hits | AID 686971, 2013;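 also: 0% = DMSO wells and -100% = cell-free medium wells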
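Using the IDH1-knockdown HT-1080 line run in the same batch and compound series as the NT line, viability after 48 h at 37 °C was determined by CellTiter-Glo luminescence and expressed as % activity.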
Active calls of the source: *; i = inactive; u = inconclusive; x = no result shown; ! = not confirmed by another sample; [ ] = another dose, or the depositor's remark. Calls follow the shape of the dose curve; as a rule, active = well fitted curve in the direction sought with a large enough effect; inconclusive = small, poorly fitted or top-dose-only effect, or another doubt; inactive = no such curve, though single readings can be large; an effect the other way counts as inactive or inconclusive. Potency is read from the fitted curve at half-maximal effect.

SMILES	ATXN viability	HT1080NT lethal	ATXN2 expr inh	HepG2 viability	TGFb SMAD3 inh	HT1080 IDH1KD tx
COc1cccc(-n2c(=O)c3c(C)c(C)sc3n(CC(=O)NCc3ccccc3)c2=O)c1	u	x	1%	-2%	15%	x
Cc1ccc(-c2n[nH]c(=O)c3ccccc23)cc1S(=O)(=O)N(C)C	u	5%	14%	-21%	2%	-11%
CC1(C(=O)N/N=C/c2ccc([N+](=O)[O-])o2)CC1(Br)Br (stereo unspecified)	u	u	u	11µM*	11µM*	u
Cc1nc2ccc(Cl)cc2c(-c2ccccc2)c1C(=O)N(C)C	i	0%	3%	-2%	-5%	11%
Cc1cc(C)c2nc(Cl)c(C3NC(=O)c4ccccc4N3)cc2c1 (stereo unspecified)	i	0%	-32%	-12%	-1%	4%
O=C1N[C@@H](c2ccccc2)COC(=O)[C@@H](Cc2ccc(F)cc2)CC/C=C/C[C@H]1CC(=O)N(CCO)Cc1ccccc1	u	u	-16%	-27%	u	u
O=C(C[N+]1(CCO)CCOCC1)c1ccc(F)c2ccccc12	x	x	x	4%	14%	x
O=c1[nH]c2ccccc2c(=O)n1CCCl	i	x	1%	x	x	x
O=C(O)/C=C/c1ccc2ccccc2c1	x	x	x	-2%	19%	x
Cc1oc2ccc(O)c(CN3CCCC3)c2c1C(=O)Nc1ccccc1	i	x	-12%	-20%	1%	x
NC(=O)c1cc2c3ccccc3ccn2c1-c1ccccc1	u	1.6µM*	x	-69%	u	u
COc1ccccc1NS(=O)(=O)c1cccc(NC(=O)Nc2cccc(Cl)c2)c1	x	-6%	0%	14µM*	u	u
Cc1[nH]n2c(=O)cc(-c3ccccc3Cl)nc2c1-c1ccccc1	i	x	-25%	-46%	u	x
CN(Cc1ccccc1)C(=O)c1ccc(CSc2nc3cccnc3n2Cc2ccccc2)cc1	u	x	-14%	-74%	20µM*	x
COc1ccc(OC)c(C2CC(=O)c3c([nH]c(C(=O)OC(C)C)c3C)C2)c1 (stereo unspecified)	u	5.8µM*	2%	-5%	-21%	3.3µM*
Cc1cc(C)cc(OCC(O)CN2CCC(CN3C(=O)c4cccc5cccc(c45)C3=O)CC2)c1 (stereo unspecified)	x	18µM*	20µM*	20µM*	u	18µM*
COC(=O)c1ccc(NC(=O)Cn2ccn3nc(-c4ccc(OC)cc4)cc3c2=O)cc1	i	x	4%	-2%	0%	x
CC(I)CCC(C)[n+]1cccc(I)c1 (stereo unspecified)	x	x	x	7%	-2%	x
CCNC(=S)N/N=C/c1cc(Br)cc(Br)c1OC	i	4.5µM*	2%	-19%	1%	4µM*
C=CCOC(=O)c1[nH]c2c(c1C)C(=O)CC(c1ccco1)C2 (stereo unspecified)	u	u	-1%	0%	u	0.37µM*
COc1ccc(CN2CCC3(CC2)c2ccccc2[C@@H](NC(=O)c2ccco2)[C@@H]3OC)c(O)c1	i	x	x	x	x	x
CCc1ccc(S(=O)(=O)c2cn(CC)c3cc(N4CCOCC4)c(F)cc3c2=O)cc1	x	x	x	1%	-2%	x
O=C1S/C(=C\c2ccc(N3CCOCC3)o2)C(=O)N1Cc1ccc(F)cc1	i	6.3µM*	-15%	-18%	-6%	3.2µM*
CCCN(CCC)CC(O)Cn1cc(/C=C/C(=O)c2ccc(C)cc2)c2ccccc21 (stereo unspecified)	u	x	u	8.9µM*	u	x
Cc1ccc(C(O)c2ncc(-c3ccccc3Cl)[nH]2)cc1 (stereo unspecified)	i	17%	29%	-18%	-2%	10%
SMILES	ATXN viability	HT1080NT lethal	ATXN2 expr inh	HepG2 viability	TGFb SMAD3 inh	HT1080 IDH1KD tx
CCOc1ccc(CNC(=O)C2CCCN(c3nn4cc(-c5ccc(OC)cc5)nc4s3)C2)cc1 (stereo unspecified)	x	x	x	-15%	0%	x
C(=N\Nc1nc2ccccc2s1)/c1ccccn1	u	u	u	6.3µM*	3.5µM*	6.5µM*
COc1cc(/C=C(/C(=O)c2cccs2)c2nc3ccccc3[nH]2)cc(OC)c1O	u	u	u	13µM*	u	u
OCCN1CCN(C2CCC(c3ccc(F)cc3)c3ccc(F)cc32)CC1 (stereo unspecified)	u	18µM*	25µM*	i	20µM*	23µM*
CCN(CC)CCNC(=O)c1ccc(NC(=O)c2ccccc2-c2ccc(C(F)(F)F)cc2)cc1	i	23µM*	u	-51%	u	18µM*
Cc1onc(C(=O)N2CCC(Cc3ccccc3)CC2)c1[N+](=O)[O-]	i	5.8µM*	-13%	-2%	u	10µM*
COc1ccc(C(=O)c2ccc(N(C)C)cc2)c2ccccc12	i	1.6µM*	50%	-16%	u	2.8µM*
O=C(/C(=N\Nc1ccc(Br)cc1)Sc1nnnn1-c1ccccc1)c1ccccc1	i	0%	-4%	-28%	-1%	-3%
COC(=O)c1cn(CC(=O)Nc2ccc(F)cc2)c2ccccc12	i	-19%	-14%	-7%	-5%	-28%
O=C(CCl)N=c1sccn1Cc1cccc2ccccc12	u	u	0.03µM*	-111%	u	18µM*
Cc1ccc(C)c(S(=O)(=O)ON2C(=O)c3ccccc3C2=O)c1	u	u	-33%	-9%	u	13µM*
CN(CCO)C1=NS(=O)(=O)c2cc([N+](=O)[O-])ccc21	i	1%	-10%	-25%	-4%	-17%
CCN(CC)C(=O)Cn1cc(S(=O)(=O)CC(=O)Nc2cc(C)on2)c2ccccc21	u	3%	-14%	1%	27%	5%
CC(=O)Nc1ccc(/C=C/c2ccncc2)cc1	x	x	x	0%	9%	x
C#CCOCCOCCOCCNc1nc(N2CCN(C(=O)CCCCCCCCCCNC(=O)[C@H](CCCCN)n3cc(CCO)nn3)CC2)nc(N2CCN(C(=O)CCCCCCCCCCNC(=O)[C@H](CCCN=C(N)N)n3cc(C[C@@H](C)CC)nn3)CC2)n1	18µM*	u	20µM*	-109%	u	u
Cc1nc(N)nc(N)c1-c1ccc(Cl)c(Cl)c1	i	u	7.9µM*!	0.63µM*	u	0.58µM*
O=C1NC(=O)C(=Cc2ccc3nccc(-c4ccncc4)c3c2)S1	x	x	6.9µM*	x	x	x

Screening results (PubChem)
